# Experimental data taken from PubChem BioAssay (NCI).
# The panel holds about 83,000 compounds, 20% with a hit somewhere; the sample as a whole holds those more often.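 96-well plates, one dose, 48 hours. Percent growth reported; active if below 10.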 Calls of active or inactive are those of the source.
# Tested on: HCT-116 colon
# Assay: NCI-60 one-dose screen, 48 h (100 = growth as untreated, 0 = no growth, -100 = all killed)
# Conditions: 10 µM unless noted
row,Structure (SMILES),growth
1,O=C(Nc1ccc(Oc2ccc(Nc3nc4ccccc4s3)cc2)cc1)Nc1ccc(Cl)c(C(F)(F)F)c1,0.0223% (active)
2,CC(C)(C)CC(C)(C)NCc1cc(C(C)(C)C)cc(CNC(C)(C)CC(C)(C)C)c1O,26.1% (inactive)
3,C=CCn1c(SCC(=O)Nc2ccc(C(=O)/C=C/c3ccc(Cl)cc3)cc2)nnc1-c1ccc(Cl)cc1,-17.8% (active)
4,OC(c1cc2cc(Cl)ccc2c2cc(C(F)(F)F)ccc12)C1CCCCN1 (centres undefined),-85.8% (active)
5,CCOC(=O)NNc1cccc(Cl)c1,111% (inactive)
6,Cc1nc2ccc(Nc3nc(N4CCOCC4)nc(N4CCN(C)CC4)n3)cc2n1Cc1ccccc1,71.3% (inactive)
7,F,8.71% [6.87 mM] (active)
8,OC(c1cc2c(Cl)cc(Cl)cc2c2cc(C(F)(F)F)ccc12)C1CCCCN1 (centres undefined),-85.9% (active)
9,CCCCn1c(-c2ccc(F)cc2)nc2cc(OC)c(OC)cc2c1=O,67.3% (inactive)
10,COc1ccc(-c2cn(-c3cccc(C(=O)/C=C/c4ccc(O)c(OC)c4)c3)c(=O)[nH]2)cc1,-35.4% (active)
11,Cc1ccc(Nc2nc(NCCO)c3ccccc3n2)cc1C,16.5% (inactive)
12,COc1ccc2c(c1)CCCC21C(=O)Nc2ccccc21 (centres undefined),102% (inactive)

# Tested on: HCC-2998 colon
# Assay: as above
# Conditions: 10 µM unless noted
row,Structure (SMILES),growth
1,NS(=O)(=O)c1ccc(N2N=C(c3cccs3)CC2c2ccccc2O)cc1 (centres undefined),-8.11% (active)
2,N#Cc1ccc(NC(=O)Nc2nc3ccc(OC(F)(F)F)cc3s2)cc1,-5.67% (active)
3,Cc1nn(-c2ccc(Cl)cc2)c(=O)n1CCN1CCOCC1,91.3% (inactive)
4,O=C(O)Cn1ccc2ccccc21,104% (inactive)
5,SCc1ccc(CS)cc1,101% (inactive)
6,Oc1ccc(-c2cnc(-c3ccccc3)[nH]2)c(O)c1,117% (inactive)
7,Fc1cc(-c2nnc3sc(-c4ccc(Cl)cc4)nn23)c(Cl)cc1Cl,106% (inactive)
8,CCCOC(=O)C1c2cc3c(cc2CC(C)C1C(=O)OCCC)OCO3 (centres undefined),98.6% (inactive)
9,[Ag].[Ag].[NH-]S(=O)(=O)c1ccc(N=Nc2cc(N=Nc3ccc(S([NH-])(=O)=O)cc3)c3c(NC(=O)C(Cl)Cl)cccc3c2OC(=O)C(Cl)Cl)cc1.[c-]1nccs1.[c-]1nccs1,99.1% (inactive)
10,CN(C)c1ccc(/C=C(\C#N)c2nc3ccccc3n2C)cc1,61.3% (inactive)
11,CCc1ccc(Nc2cc(C)c3ccc(O)cc3n2)cc1,-59.8% (active)
12,Fc1ccc(-c2nnc(N3CCOCC3)c3ccccc23)cc1,110% (inactive)
13,N[C@@H](CO)C(=O)O,98.1% (inactive)
14,COc1ccc2nc(C)cc(Nc3ccccc3O)c2c1,112% (inactive)
15,COc1cc2c(cc1C)NC(=O)/C2=C\c1c[nH]c2ccccc12,109% (inactive)
16,Clc1ccc2c(c1)-n1cccc1C(c1ccc3ccccc3c1)=NC2,87.9% (inactive)
17,O=C(C(=O)c1cccnc1)c1cccnc1,99.1% (inactive)
18,NC(=O)Nc1ccc2ncnc(Nc3cccc(O)c3)c2c1,102% (inactive)
19,COc1ccc(C2C3CCc4ccccc4C3=NN2C(=O)c2cc(OC)c(OC)c(OC)c2)cc1O (centres undefined),110% (inactive)

row,Structure (SMILES),growth
1,O=C(Nc1ccc(Oc2ccc(Nc3nc4ccccc4s3)cc2)cc1)Nc1ccc(Cl)c(C(F)(F)F)c1,2.48% (active)
2,CC(C)(C)CC(C)(C)NCc1cc(C(C)(C)C)cc(CNC(C)(C)CC(C)(C)C)c1O,31.1% (inactive)
3,CCOC(C)(c1ccc(Cl)cc1)C1CCNCC1 (centres undefined),89.4% (inactive)
4,CCCc1n(Cc2ccc3ccccc3n2)cc[n+]1Cc1ccc2ccccc2c1,12.5% (inactive)
5,C=CCn1c(SCC(=O)Nc2ccc(C(=O)/C=C/c3ccc(Cl)cc3)cc2)nnc1-c1ccc(Cl)cc1,90.4% (inactive)
6,C=C1NC(=O)C(C(C)CC)NC(=O)C2CSCC(NC(=O)CCC(=O)O)C(=O)NC(Cc3ccccc3)C(=O)NC(C)C(=O)NC(CC(C)CC)C(=O)NC(C(=O)NC(Cc3ccccc3)C(=O)N3CCCC3C(=O)N2)C(C)OC(=O)C(CO)NC(=O)C(C(O)COC)N(C)C(=O)C(C(C)C)NC(=O)C(CC(C)CC)NC1=O (centres undefined),12.3% [6 µM] (inactive)
7,OC(c1cc2cc(Cl)ccc2c2cc(C(F)(F)F)ccc12)C1CCCCN1 (centres undefined),-86.9% (active)
8,CCOC(=O)NNc1cccc(Cl)c1,99.9% (inactive)
9,Cc1nc2ccc(Nc3nc(N4CCOCC4)nc(N4CCN(C)CC4)n3)cc2n1Cc1ccccc1,96.3% (inactive)
10,F,24.4% [6.87 mM] (inactive)
11,CCCc1cc2c(cc1CN(Cc1cc3c(cc1CCC)OCO3)C(=N)OCC)OCO2,90.5% (inactive)
12,OC(c1cc2c(Cl)cc(Cl)cc2c2cc(C(F)(F)F)ccc12)C1CCCCN1 (centres undefined),-73.5% (active)
13,COc1ccc(-n2nc(C(=O)NCC(=O)Nc3nc4cc(OC)ccc4s3)c3ccccc3c2=O)cc1,55.8% (inactive)
14,CCCCn1c(-c2ccc(F)cc2)nc2cc(OC)c(OC)cc2c1=O,103% (inactive)
15,COc1ccc(-c2cn(-c3cccc(C(=O)/C=C/c4ccc(O)c(OC)c4)c3)c(=O)[nH]2)cc1,17.5% (inactive)
16,CCC1CCc2nc3sc(C(=O)Nc4cccc(F)c4)c(N)c3cc2C1 (centres undefined),91.6% (inactive)
17,Cc1ccc(Nc2nc(NCCO)c3ccccc3n2)cc1C,11.6% (inactive)
18,COc1ccc2c(c1)CCCC21C(=O)Nc2ccccc21 (centres undefined),112% (inactive)
